# Bim-Mcl-1 = human Bim-Mcl-1 interaction inhibition; Bead-based flow cytometry, Bim peptide-Mcl-1 binding; 190,000 compounds, 0.1% hits; inhibition, % at 10 µM; Q07820; in the data active = inhibition above about 40%;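 also: 0% = no compound tracer wells and 100% = peptide blocker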
# p47phox inh = inhibitors of human p47phox binding | P14598 | p47phox/p22phox peptide binding, fluorescence polarization, 2 h | inhibition, % at 24.7 µM | 220,000 compounds, 0.53% hits;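 active = inhibition above about 30%, limit read from the data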;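 also: 0% = p47phox with labelled peptide and 100% = labelled peptide alone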
# Target sequence (P14598 whole entry, looked up): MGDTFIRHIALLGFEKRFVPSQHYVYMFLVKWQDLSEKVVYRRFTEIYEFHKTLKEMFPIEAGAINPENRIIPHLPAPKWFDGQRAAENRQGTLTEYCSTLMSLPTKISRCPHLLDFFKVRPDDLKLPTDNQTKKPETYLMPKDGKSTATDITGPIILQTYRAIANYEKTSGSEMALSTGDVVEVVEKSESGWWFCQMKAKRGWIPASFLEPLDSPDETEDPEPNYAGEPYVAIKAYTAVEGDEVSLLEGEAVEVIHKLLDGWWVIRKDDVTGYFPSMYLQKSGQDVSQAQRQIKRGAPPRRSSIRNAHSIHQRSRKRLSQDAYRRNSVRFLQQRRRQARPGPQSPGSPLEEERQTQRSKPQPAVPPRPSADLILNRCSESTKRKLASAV
# Calpain2 inh = calpain II (pig) inhibition; inhibition, % at 16 µM; AID 1236; purified calpain II, fluorogenic peptide substrate, 30 min; 220,000 compounds, 0.37% hits;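 active = inhibition above about 50%, limit read from the data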
# 14-3-3 Bad inh = disrupts binding of bovine 14-3-3 zeta to phospho-Bad peptide; AID 781; inhibition, % at 21.7 µM; P63103; 220,000 compounds, 0.71% hits; TR-FRET 14-3-3zeta/Dy647-pBad peptide displacement, 1 h;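 active = inhibition above about 70%, limit read from the data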;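 also: 0% = full 14-3-3 plus peptide FRET controls and 100% = background without 14-3-3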
# Mcl1 Bid PPI = disrupts binding of human Mcl-1 to Bid peptide; Q07820; TR-FRET Mcl-1/Bid-Dy647 peptide binding, 1536-well; inhibition, % at 21.7 µM; 220,000 compounds, 0.97% hits; AID 1021;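 active = compounds that cut the binding signal by more than half at the single screening dose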;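 also: His-tagged Mcl-1 with europium anti-His antibody binding Bid BH3 peptide; 0% = Mcl-1 plus peptide wells and 100% = peptide-only wells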
# Mcl1 Noxa PPI = disrupts binding of human Mcl-1 to Noxa peptide. Q07820. TR-FRET Mcl-1/Noxa peptide binding, 2 h. inhibition, % at 21.7 µM. 220,000 compounds, 1.5% hits;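 active = compounds that cut the protein-peptide binding signal by more than 50% relative to plate controls in a single-dose test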;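 also: His-tagged Mcl-1 with rhodamine Noxa BH3 peptide and terbium anti-His antibody; 0% = Mcl-1 plus Noxa peptide wells and 100% = peptide-only wells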
# Active calls of the source: *; i = inactive; . = no result shown; [ ] = dose if it differs, or a comment. Rows were chosen to be rich in hits. Some 3.4% of all compounds tested hit in one or more screens of this group.
SMILES,Bim-Mcl-1,p47phox inh,Calpain2 inh,14-3-3 Bad inh,Mcl1 Bid PPI,Mcl1 Noxa PPI
COc1ccc(NC(=O)c2c3c(nc4ccccc24)CCC3)cc1S(=O)(=O)N1CCOCC1,-1,6,-74,-3,-99,67*
O=C(N/N=C/c1ccc2c(c1)OCO2)c1sc2cc(Cl)ccc2c1Cl,1,31*,14,50,51*,49
Clc1ccc(OCc2nnc(-c3ccccc3Br)o2)c(Cl)c1,38,43*,35,17,-4,4
CC(=O)N1CCc2c(sc(NC(=O)c3ccc([N+](=O)[O-])o3)c2C#N)C1,-5,-12,-20,5,-33,53*
COc1ccccc1Cc1nc2ccccc2n1S(=O)(=O)c1ccc(Cl)cc1,0,-4,-2,15,59*,0
O=C(c1cnn2c(C(F)(F)F)cc(-c3ccco3)nc12)N1CCCCCC1,-4,-4,-89,11,-5,9
CC1Cc2ccccc2N1S(=O)(=O)c1cccc(C(=O)N2CC(=O)Nc3ccccc32)c1 (stereo unspecified),.,-2,-5,9,-51,42
CCN(CCO)c1ccc(N=Nc2cc(C)[nH]n2)cc1,.,-51,2,-2,-113,-10
CC(C)CN(CC(C)C)C(=S)NC1CCCCC1,-1,-13,6,-10,93*,15
C=CCc1ccccc1OCC(O)CN1CCN(C(=O)OCC)CC1 (stereo unspecified),-2,-4,-13,4,-45,12
O=C(CC1C(=O)NCCN1CC1CCCCC1)NCc1cccc(F)c1F (stereo unspecified),-1,-2,-37,-7,-17,7
CC(=O)Nc1cccc(C(=O)/C=C/c2ccc(F)cc2)c1,0,-8,-18,0,-5,-1
N#Cc1c(NC(=O)c2ccccc2Cl)n(Cc2ccccc2)c2nc3ccccc3nc12,2,-22,-218,18,41,70*
CC(C)CCN1CCN(C2CSCCSC2)CC1CCO (stereo unspecified),-3,42*,-32,-6,-56,18
O=C(O)C1OC(Oc2c(-c3ccc(O)c(O)c3)oc3cc(O)cc(O)c3c2=O)C(O)C(O)C1O (stereo unspecified),0,-9,6,-3,2,53*
O=C1NN(c2ccccc2)C(=O)/C1=C\c1cccc(OC(=O)c2cccs2)c1,-3,-8,0,12,16,57*
CN(c1ccccc1)S(=O)(=O)c1cccc(Cl)c1Cl,.,-16,-3,-4,-11,-20
Cc1ncc(CO)c(/C=N/NC(=O)c2ccc(Br)cc2)c1O,-6,-13,-427,-5,-76,-9
C=CCc1ccccc1OCC(O)CN1CCN(c2ccc(C)cc2)CC1 (stereo unspecified),-1,-10,5,72*,-13,19
CCN(CC)c1ccc(NC(=O)c2cncc(Br)c2)cc1,-4,-5,2,3,-5,58*
O=C(c1ccccc1Br)N1CCN(c2ccccc2)CC1,-2,-5,29,17,-23,4
O=C(N/N=C/c1ccc(OC(=O)c2ccc3c(c2)OCO3)cc1)c1cncc(Br)c1,-35,-18,1,71*,-26,-103
COC(=O)c1ccc(COc2ccc(/C=C(\C#N)c3nc4ccccc4[nH]3)cc2OC)o1,-3,-113,-92,6,-35,5
Cc1ccccc1Nc1nnc(SCC(=O)NCc2ccco2)s1,-3,-9,-114,-1,-21,61*
Clc1ccc(-c2csc(N/N=C/c3cccnc3)n2)c(Cl)c1,-3,-7,-18,6,42,58*
SMILES,Bim-Mcl-1,p47phox inh,Calpain2 inh,14-3-3 Bad inh,Mcl1 Bid PPI,Mcl1 Noxa PPI
COc1ccc(/C=N/NC(=O)c2ccc(COc3cccc4cccnc34)cc2)cc1O,.,-8,-110,-5,-44,51*
CC(=O)c1cccc(NC(=O)c2c(F)c(F)c(F)c(F)c2F)c1,-2,-11,51*,-11,-20,3
COc1cc(-c2nc(-c3ccccc3)c(-c3cccs3)[nH]2)cc(OC)c1O,4,-43,-362,-2,-29,55*
O=C(c1ccc(CNS(=O)(=O)c2ccc(Br)cc2)cc1)N1CCCC1,42*,-7,22,-1,-33,4
CC(C)Cn1c(-c2ccccc2F)n[nH]c1=S,-1,4,41,5,-26,3
CC(C)(C)c1cc(=O)n(-c2ccccc2)[nH]1,-4,-4,6,-7,-85,7
CCN(CC)S(=O)(=O)c1ccc(C)c(NC(=S)NNC(=O)C2CC2)c1,-12,-8,76*,-11,-38,14
CS(=O)(=O)Nc1ccc(C(=O)N2CCc3ccccc3C2)cc1,0,-10,10,-7,-33,-6
Cc1ccc(S(=O)(=O)N2CC=C(C(=O)NC3CC3)CC2)cc1,.,-1,-22,-2,-8,3
Cc1nc(S/C(C(=O)O)=C2/C(=O)Nc3ccccc32)n[nH]1,.,-17,-5,0,-7,47
COc1cc(C(=O)Nc2ccc(N(C)C)cc2)cc(OC)c1OC,2,-13,18,1,-100,78*
Brc1ccc(C2=Nc3cccc4cccc(c34)N2)o1,0,-2,6,-13,-34,55*
COc1cc(CNCCCN2CCOCC2)cc(Br)c1OCC(=O)N1CCCCC1,3,-14,16,46,4,13
O=[N+]([O-])c1cccc(C2Nc3cccc4cccc(c34)N2)c1,-3,-15,9,-17,-19,50
CCOC(=O)c1ccc(NC(=O)Nc2ccc(Cl)cn2)cc1,0,36*,-26,-2,-6,13
O=S(=O)(c1cccs1)N1CCCc2cccc(O)c21,-1,-6,7,74*,-63,12
COC(=O)c1cc(=O)n(Cc2ccc(F)cc2)c(=Nc2ccccc2)s1,.,6,13,1,-21,52*
O=C(c1ccccc1F)N1CCCC(C(=O)N2CCc3ccccc3C2)C1 (stereo unspecified),.,-3,2,-2,-10,-4
O=C(c1cccc(F)c1)N1CCN(Cc2ccco2)CC1,-1,-5,-13,61,-14,-9
COC(=O)N/N=C/c1cc(OC)c(O)c([N+](=O)[O-])c1,-3,-4,15,-18,-23,32
Cn1cccc1C(=O)OCC(=O)NC(=O)NC1CCCCC1,0,-6,6,-4,-19,7
O=c1c2ccccc2nc2n1CCC2,-3,2,-10,94*,96*,41
Cc1cccc(NC(=S)Nc2ccc(N3CCOCC3)cc2)c1C,6,-3,17,2,-27,18

# Screening results from PubChem.
